Sampled rows, rich in hits. Any-hit rate of the full collection: about 3.9%.
BH1578 lux ind – quorum light induction in luxS cqsA deficient V. cholerae; activation, % at 18.7 µM; V. cholerae BH1578 lux reporter, luminescence, 6 h; 350,000 tested, 0.16% active; AID 588436; in the data active means activation mostly above about 9.7%, no sharp cut-off; inconclusive means no clear call, values can overlap the other calls; inactive means mostly below about 3.7%
BoNT A protease – BoNT A light chain protease inhibition | multiplex microsphere protease substrate cleavage, flow cytometry | inhibition, % at 10 µM | 360,000 tested, 0.17% active | AID 588499; further: plate controls were buffer without enzyme for full effect and enzyme alone for no effect
MazF activator – increases E. coli MazEF RNase cleavage of RNA. P0AE70. FAM/BHQ RNA-DNA oligo cleavage fluorescence, 5 h. activation, % at 20 µM. 350,000 tested, 0.32% active; in the data active means activation above about 50%
Target sequence (P0AE70 whole entry, looked up): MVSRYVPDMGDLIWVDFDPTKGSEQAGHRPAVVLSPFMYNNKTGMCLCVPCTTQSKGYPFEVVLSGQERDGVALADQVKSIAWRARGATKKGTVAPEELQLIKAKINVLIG
BoNT-F LC inh – inhibitors of Botulinum neurotoxin F light chain protease; inhibition, % at 10 µM; 360,000 tested, 0.22% active; AID 588497; Multiplex microsphere protease cleavage assay, flow cytometry; in the data active means inhibition above about 35%, passing the limit was not always enough; inconclusive means no clear call, values can overlap the other calls; further: plate controls were buffer without enzyme for full effect and enzyme alone for no effect
Anthrax LF prot – anthrax lethal factor protease inhibition. P15917. multiplex microsphere protease cleavage assay, LF. inhibition, % at 10 µM. 360,000 tested, 0.12% active. AID 588501; further: plate controls were buffer without enzyme for full effect and enzyme alone for no effect
Bead autofluor – flagged as autofluorescent in microsphere protease counterscreen | fluorescence intensity (no concentration beside the values) | AID 624483 | compound autofluorescence counterscreen, microsphere flow cytometry; stronger effect = higher value | 360,000 tested, 3.1% active; in the data active means fluorescence intensity above about 16000; inconclusive means no clear call, values can overlap the other calls
Active calls of the source: *. Unless noted, no stated cut-off is given here; in the data, active means inhibition above about 30%; inconclusive means no clear call, values can overlap the other calls; inactive means below that.

`CNC(=S)N(CCc1c(C)[nH]c2ccc(C)cc12)Cc1cccnc1` gave BoNT A protease -0.1, MazF activator 9.6, BoNT-F LC inh -2.8, Anthrax LF prot 1.1 and Bead autofluor 5463.
COc1cc(C2CC(=O)N(CC(=O)NCc3ccco3)c3ccccc3S2)cc(OC)c1OC (stereo not given) was read as BH1578 lux ind -0.2, BoNT A protease -0.8, MazF activator 14.2, BoNT-F LC inh -1.9, Anthrax LF prot -1.2 and Bead autofluor 24105*.
`CC(=NO)c1ccc2c(c1)C(=NO)c1ccccc1-2` gave BH1578 lux ind -1.1, BoNT A protease -0.2, MazF activator 13.7, BoNT-F LC inh -6.1, Anthrax LF prot -2.2 and Bead autofluor 3317.
Screening Nn1c(SCC(=O)Nc2ccccc2)nnc1C1CCCCC1 returned BH1578 lux ind inactive, BoNT A protease -0.2, MazF activator 4.5, BoNT-F LC inh -2.7, Anthrax LF prot -0.6 and Bead autofluor 6704.
`CCc1cc(C(=O)OC)c(NC(=O)CC2Nc3cc(C)c(C)cc3NC2=O)s1` (stereo not given) gave BH1578 lux ind -2.7, BoNT A protease 1.0, MazF activator 152.8*, BoNT-F LC inh 2.3, Anthrax LF prot -1.7 and Bead autofluor 9492.
C=CCNC(=S)NNC(=O)c1cccn(Cc2ccc(Cl)cc2)c1=O was read as BH1578 lux ind inactive, BoNT A protease inconclusive, MazF activator 4.0, BoNT-F LC inh inconclusive, Anthrax LF prot inconclusive and Bead autofluor inconclusive.
For COc1ccc(N2C(=O)C(CC(=O)Nc3ccc(F)cc3)N(CCc3ccc(OC)c(OC)c3)C2=O)cc1 (stereo not given) the results were BH1578 lux ind inactive, BoNT A protease -0.2, MazF activator 8.5, BoNT-F LC inh -1.6, Anthrax LF prot -1.1 and Bead autofluor 2342.
O=C(C1Cc2ccccc2CN1S(=O)(=O)c1cccs1)N1CCCCC1 (stereo not given) was read as BH1578 lux ind -2.0, BoNT A protease -5.6, MazF activator 9.3, BoNT-F LC inh -7.1, Anthrax LF prot -3.7 and Bead autofluor 25075*.
For COC(=O)c1nc(-c2ccc3c(n2)C(=O)C(N)=C(OC)C3=O)c(N)c(-c2ccc(OC)c(OC)c2O)c1C the results were BH1578 lux ind 11.5, BoNT A protease -1.1, MazF activator -2.7, BoNT-F LC inh -15.5, Anthrax LF prot 9.4 and Bead autofluor 3779.
Screening COc1ccc(S(=O)(=O)Nc2cccc(C)c2C)c2cccnc12 returned BH1578 lux ind -0.5, BoNT A protease -0.6, MazF activator -20.7, BoNT-F LC inh 9.2, Anthrax LF prot -1.8 and Bead autofluor 3427.
Screening Cc1cccc(NC(=O)CSc2nnc(-c3ccccc3)n2N)c1 returned BH1578 lux ind inactive, BoNT A protease inconclusive, MazF activator -3.1, BoNT-F LC inh 4.0, Anthrax LF prot 0.8 and Bead autofluor 20752*.
`Cc1ccc(CNc2ncc(-c3ccc4c(c3)OCO4)n2C)cc1` gave BH1578 lux ind inactive, BoNT A protease 0.6, MazF activator 9.6, BoNT-F LC inh 0.8, Anthrax LF prot -3.8 and Bead autofluor 22743*.
Screening CC(=O)c1c(C)[nH]c(C(=O)CSc2nnc(-c3ccco3)n2Cc2ccccc2)c1C returned BH1578 lux ind -2.0, BoNT A protease 0.2, MazF activator -10.9, BoNT-F LC inh 1.4, Anthrax LF prot -0.4 and Bead autofluor 16352*.
For COCCn1cc(C(=S)N2CCOCC2)c2ccccc21 the results were BH1578 lux ind -12.5, BoNT A protease -0.1, MazF activator 4.1, BoNT-F LC inh -0.1, Anthrax LF prot -4.0 and Bead autofluor 22910*.
Cn1nnnc1SCCNCc1ccccc1OCc1ccc(Cl)cc1 was read as BH1578 lux ind -0.4, BoNT A protease 0.2, MazF activator -8.9, BoNT-F LC inh -14.9, Anthrax LF prot -1.4 and Bead autofluor 2681.
For CC1CN(C2=NC(=O)/C(=C3/C(=O)N(Cc4ccc(F)cc4)c4ccccc43)S2)CC(C)O1 (stereo not given) the results were BH1578 lux ind -0.7, BoNT A protease inconclusive, MazF activator 34.3, BoNT-F LC inh inconclusive, Anthrax LF prot 32.3* and Bead autofluor 4079.
`COCCNC(=O)COc1cc(=O)n(C)c2ccccc12` gave BH1578 lux ind inactive, BoNT A protease -0.1, MazF activator -3.4, BoNT-F LC inh -4.1, Anthrax LF prot -1.2 and Bead autofluor 16570*.
`COc1ccc(OC)c(N(CC(=O)N2CCC(C)CC2)S(=O)(=O)c2ccccc2)c1` gave BH1578 lux ind -2.7, BoNT A protease inconclusive, MazF activator -5.7, BoNT-F LC inh 0.2, Anthrax LF prot -7.4 and Bead autofluor 20367*.

Screens (PubChem BioAssay)
